ATXN viability = Viability Counterscreen for Primary qHTS for Inhibitors of ATXN expression; actives 0.49% (n = 400,000); Potency, µM (series often up to 56.7 µM), actives largely listed as cytotoxic; S2 cells (HEK-293 line with an ATXN2-luciferase reporter) viability, CellTiter-Fluor protease fluorescence, 24 h; also: nearly all actives have a fitted effect of over 40% in size
DT40 TDP1 no CPT = qHTS for Inhibitors of human tyrosyl-DNA phosphodiesterase 1 (TDP1): qHTS in cells in absence of CPT; actives 15% (n = 420,000); DT40 Tdp1-/- hTDP1 cells, no CPT, ATP luminescence, 48 h; Potency, µM (titrated, usually from 46.2 µM), for inactives: at the highest dose activity change, negative = growth inhibition, hits mostly inhibitors; also: % is scaled to controls: 0 for no effect and ±100 for the full control effect; nearly all actives have a fitted effect of over 55% in size
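Compound effects on proliferation are scored in DT40 Tdp1-/-;hTDP1 cells in the absence of CPT. ATP levels (CellTiter-Glo luminescence) are recorded after a ≥48 hr, 37 °C incubation.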
HepG2 tox = qHTS for Inhibitors of TGF-b: Cytotox Counterscreen. HepG2 CAGA-GFP viability, ATP luminescence, 18 h. Potency, µM (titrated, usually from 46.1 µM), for inactives: top-dose activity change, negative = cytotoxicity, usual class: cytotoxic. actives 0.76% (n = 410,000)
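CellTiter-Glo luminescence gave cytotoxicity after 18 hours at 37 degrees C. The cells were HepG2 CAGA-GFP in 1% FBS DMEM, stimulated with 500 pg/mL TGF-beta after compound addition. %Activity was normalised to no-cell wells (complete cell-killing) and DMSO (no toxicity), and curves were fitted and classified.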
TGFb inhibitor = qHTS for Inhibitors of TGF-b. AID 588855, 2011. actives 1.2% (n = 410,000). HepG2 CAGA-GFP TGF-b/SMAD3 reporter, GFP fluorescence, 18 h; TGF-beta stimulated, 500 pg/mL final. Potency, µM (highest dose often 46.1 µM), for inactives: at the top dose activity, negative = inhibition, actives largely listed as inhibitors; also: % is scaled to controls: 0 for no effect and ±100 for the full control effect; nearly all actives have a fitted effect of over 65% in size
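Read-out: total well GFP (ex488/em500-530) summed from mean per-cell fluorescence. Cells: HEPG2 CAGA-GFP, 1% FBS DMEM, 18 h at 37 degrees C with 500 pg/mL final TGF-beta. Unstimulated wells served as the full-inhibition control; stimulated DMSO wells = 0%.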
TDP1 cell CPT = qHTS for Inhibitors of human tyrosyl-DNA phosphodiesterase 1 (TDP1): qHTS in cells in presence of CPT; chicken DT40 Tdp1-/-;hTDP1 cells + 20 nM CPT, ATP luminescence, 48 h; Potency, µM (titrated, usually from 46.2 µM), for inactives: at the highest dose activity change, negative = growth inhibition, actives largely listed as inhibitors; actives 12% (n = 420,000); also: % is scaled to controls: 0 for no effect and ±100 for the full control effect; nearly all actives have a fitted effect of over 55% in size
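Cell growth measured by CellTiter-Glo luminescence after a minimum 48 h, 37 C compound exposure with 20 nM CPT in Tdp1-knockout DT40 cells stably expressing hTDP1, seeded 400/well; qHTS titration format.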
ATXN2 expr inh = Primary qHTS for Inhibitors of ATXN expression; actives 0.72% (n = 360,000); Potency, µM (series often up to 57 µM), without a hit: at the top dose activity change, negative = inhibition, hits mostly inhibitors; AID 1745845, 2022; HEK-293 ATXN2-luciferase reporter, luminescence, 24 h; also: % is scaled to controls: 0 for no effect and ±100 for the full control effect; nearly all actives have a fitted effect of over 55% in size
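ATXN2-luciferase reporter cells (luciferase flanked by upstream and downstream ATXN2 gene portions) were treated 24 h at 37 °C with compounds at up to 57 uM. SteadyGlo luminescence gave expression; GF-AFC fluorescence gave viability.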
* hit, by the source's call; i = inactive; ? = inconclusive; . = no result given. Only some compounds are listed: those with a hit (about 17% of all), similar ones and a draw of the others. Calls follow the shape of the dose curve; as a rule, active = well fitted curve in the direction sought with a large enough effect; inconclusive = small, poorly fitted or top-dose-only effect, or another doubt; inactive = no such curve, though single readings can be large; an effect the other way counts as inactive or inconclusive. Potency is read from the fitted curve at half-maximal effect.

SMILES	ATXN viability	DT40 TDP1 no CPT	HepG2 tox	TGFb inhibitor	TDP1 cell CPT	ATXN2 expr inh
COc1ccc(N2CCN(C3CCCN(Cc4ccc(F)cc4Cl)C3)CC2)cc1 (centres undefined)	i	?	-50%	?	?	-30%
CCNC(=O)Nc1ccc(Oc2ncnc(N)c2C=NOC)cc1Cl	.	.	.	.	.	-29%
COc1cccc(N2CCN(c3ncnc4onc(-c5ccc(F)cc5)c34)CC2)c1	i	0%	-1%	15%	5%	5%
Cc1cc(-c2ccc(S(=O)(=O)Nc3ccc(Br)c(C)c3)s2)on1	.	15µM*	-51%	13µM*	23µM*	.
COc1ccc(OC)c(NC(=O)CCCOc2cc(=O)n(C)c3ccccc23)c1	i	?	-17%	-8%	?	9%
Cc1ccc(Cl)cc1N1CCN(C(=O)Cn2nc(C)n3c(cc4sccc43)c2=O)CC1	.	21µM*	-12%	?	18µM*	.
Cc1cccc(C)c1OCc1nnc(SCC(=O)Nc2nccs2)n1-c1ccccc1	i	5.8µM*	-23%	-13%	?	?
COc1ccc(NC(=O)N(C)[C@H]2C[C@H]3c4[nH]c5ccccc5c4CCN3C(=O)[C@H]2[C@H](C)O)cc1	i	?	-19%	-11%	-25%	44%
COc1ccc(Cl)cc1NC(=O)CN1C(=O)COc2ccc(S(=O)(=O)NC3CCCC3)cc21	?	-13%	-21%	?	7%	-17%
O=C(Nc1ccc2ncccc2c1)Nc1ccc2ncccc2c1	?	8.2µM*	-6%	4%	21µM*	.
CCCCN(C)c1c(C)nc2ccc(C(=O)Nc3cc(-c4ccccc4)ccc3OC)cn12	?	16µM*	13µM*	?	13µM*	?
CCCCCCC(=O)N1C/C=C\C(c2ccc(OC)cc2)N(Cc2ccc(F)cc2)C(=O)[C@H]1Cc1ccccc1 (some centres undefined)	?	18µM*	-1%	?	18µM*	-25%
CSc1ccccc1OCc1cc(C(=O)NC(C)Cc2cccc(C)n2)no1 (centres undefined)	i	13µM*	-15%	0%	16µM*	10%
CC1CCN(C(=O)c2ccc3c(c2)NC(=O)/C(=C/c2ccccc2)S3)CC1	i	-21%	-19%	?	?	-24%
O=S1(=O)C2CC3C=CC2(O3)C(O)C(Cc2ccccc2)N1Cc1cccc(F)c1 (centres undefined)	.	.	7%	?	.	.
c1ccc(Nc2nc3ccccc3n3nnnc23)cc1	i	?	-10%	0%	?	49%
CCC(C)[C@H](NC(=O)C1CC(=O)N(c2ccc3c(c2)OCCO3)C1)C(=O)N1CCCCC1 (some centres undefined)	i	8%	0%	0%	13%	-2%
O=C(NCCN1CCOCC1)c1cnn(-c2nccc(-c3cc4ccccc4o3)n2)c1C1CC1	?	?	.	.	18µM*	.
COc1cc(-c2c(-c3ccc4c(c3)OCO4)noc2-c2ccsc2)cc(OC)c1OC	.	-28%	14%	0%	?	.
CCc1sc(C(=O)NCc2ccccc2)cc1C	i	13µM*	8%	-1%	21µM*	24%
Cc1ccc(C)c(Nc2ncnc3c2cnn3-c2ccc(F)cc2)c1	?	?	-38%	-11%	?	19%
CCN(CC(=O)NCc1ccc(F)cc1)C(=O)c1cccc(S(=O)(=O)N(C)c2ccc(OC)cc2)c1	i	?	-7%	-6%	?	1%
O=C1C(c2ccccc2)C(c2ccccc2)NC(c2ccccc2)C1c1ccccc1 (centres undefined)	?	23µM*	-31%	-15%	?	-7%
COc1ccc(Cl)cc1NC(=O)CN(C)C(=O)c1ccc(N2CCCCCC2)c([N+](=O)[O-])c1	?	23µM*	1%	-3%	16µM*	-7%
CCOC(=O)N1CCN(C(=O)CN(C)S(=O)(=O)c2ccc(OCC)cc2)CC1	i	-6%	2%	2%	1%	21%
SMILES	ATXN viability	DT40 TDP1 no CPT	HepG2 tox	TGFb inhibitor	TDP1 cell CPT	ATXN2 expr inh
Cc1c(C(=O)OCCOc2ccccc2)[nH]c2c1C(=O)CCC2	i	23µM*	5%	?	15µM*	-20%
OCCN1CCN(c2ncnc3c2ncn3[C@H]2CN(Cc3ccc(-c4ccccc4)cc3)C[C@@H](CO)O2)CC1	.	6.5µM*	-34%	-6%	5.2µM*	?
CCOCCCNC(=O)c1c(NC(=O)c2cc(=O)c3ccccc3o2)sc2c1CCC2	i	-15%	6%	-7%	-13%	7%
COc1ccc(CC(=O)Nc2ccc(-c3nc4ccccc4s3)cc2Cl)cc1OC	i	?	-31%	?	?	-22%
CCOC(=O)c1c(CN2CCCCC2)n(C)c2cc(Br)c(O)cc12	i	9.2µM*	-21%	-7%	2.3µM*	-24%
CN(C)c1ccc(C(=O)N/N=C/c2cc(Br)cc(Br)c2O)cc1	i	12µM*	-32%	?	6.5µM*	3.5µM*
COc1ccc(NC(=O)CN(C)C(=O)c2oc3c(ccc4ccccc43)c2C)cc1	?	?	-37%	-22%	-27%	-5%
COc1cc(NC(=O)COc2cc(C)cc3oc(=O)c(C)c(C)c23)cc(OC)c1OC	i	6%	-28%	0%	-7%	-33%
O=S(=O)(CCSc1nc2ccccc2s1)c1nc2ccccc2s1	16µM*	3.7µM*	-96%	?	6.5µM*	?
CCOC(=O)C1=C(O)C(=O)NC(c2ccccc2)=C(OC2CCCCC2)C1	i	23µM*	7%	-6%	?	-2%
Cc1cccc(NC(=S)NCCc2ccccc2)n1	i	16µM*	-3%	-21%	?	-5%
COC(=O)c1ccccc1-c1ccc(/C=N/Nc2nc(N3CCCC3)nc(N3CCCC3)n2)o1	?	23µM*	-39%	13µM*	?	?
CC(=O)Nc1ccc(S(=O)(=O)N2CCN(C(=O)N3CCCCC3)CC2)cc1	i	-26%	-5%	-8%	-18%	5%
